TRHR PAM – allosteric enhancers of human TRH receptor. P34981. TRHR cells, fluo-8 calcium fluorescence, EC20 TRH enhancement. enhancement, % at 2 µM. 360,000 compounds, 0.66% hits; in the data active = enhancement above about 30%
Target sequence (P34981 whole entry, looked up): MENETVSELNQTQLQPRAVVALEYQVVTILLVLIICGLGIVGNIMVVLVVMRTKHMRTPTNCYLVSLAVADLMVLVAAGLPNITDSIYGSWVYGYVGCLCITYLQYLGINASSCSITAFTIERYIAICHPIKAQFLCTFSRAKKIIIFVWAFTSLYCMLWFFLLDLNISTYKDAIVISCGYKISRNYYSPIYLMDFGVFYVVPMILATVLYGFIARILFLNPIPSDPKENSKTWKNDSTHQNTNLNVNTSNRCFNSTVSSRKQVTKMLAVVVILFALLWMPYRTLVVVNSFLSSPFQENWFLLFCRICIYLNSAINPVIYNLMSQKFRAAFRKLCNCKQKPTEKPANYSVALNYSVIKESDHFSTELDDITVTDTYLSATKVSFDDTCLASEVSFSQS
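Enhancer read-out: after compound pinning and an initial kinetic agonist-mode read, an EC20 of TRH (10 nM final) was injected and fluo-8 calcium signal (Ex 480/Em 530) followed at 1 s/cycle for 100 cycles in TRHR-expressing cells.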
D1 antag – human D1 dopamine receptor antagonism; HEK293 TREx D1 cells, calcium flux, dopamine EC80; active compounds read low; P21728; 360,000 compounds, 3.2% hits; activity change, negative = inhibition, % at 10 µM; in the data active = activity change below about -30%
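Tetracycline-induced HEK293 Trex D1 cells, force-coupled to calcium, dye-loaded; compounds added and read 180 s, then EC80 dopamine added and calcium flux tracked kinetically another 180 s.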
D1 ag – agonists of human D1 dopamine receptor | AID 504660 | activation, % at 2 µM | 360,000 compounds, 1% hits | HEK293 T-REx D1 cells, calcium flux, agonist mode
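Tetracycline-induced HEK293 TREx D1 cells, force-coupled to calcium signalling, were dye-loaded with a no-wash calcium kit. Compound was pin-added after a 10 s baseline. Fluorescence was read kinetically at 1 cycle/s for 180 s, with calcium rises flagged as agonism.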
TRHR ag – agonists of human TRH receptor; P34981; TRHR cells, calcium flux fluo-8, FDSS agonist mode; activation, % at 2 µM; 360,000 compounds, 0.18% hits; AID 493084
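In this calcium-flux screen, cells bearing human TRHR are dye-loaded with fluo-8, baselined for 10 cycles, then exposed to library compounds; positive kinetic calcium responses during the agonist phase mark hits, with TRH as control.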
D1 potentiator – human D1 dopamine receptor positive modulation. HEK293 TREx D1 cells, calcium flux, dopamine EC20 potentiation. potentiation, % at 10 µM. 360,000 compounds, 0.036% hits. AID 504651; in the data active = potentiation above about 30%
Of the large screens only hits and unclear results are named; the others gave an inactive call; ! = not confirmed by another sample. Only some compounds are listed: those with a hit (about 4.7% of all), similar ones and a draw of the others. Rule as the data show it, unless noted: active = activation above about 30%; inactive = the rest.

CCOCCc1nn2c(=O)cc(COC(=O)C(CC)c3ccccc3)nc2s1 (stereo not given)	none
COc1cc(/C=C2\SC(=Nc3ccc(O)cc3)NC2=O)cc(OC)c1O	TRHR ag 44
O=C(Cc1nc2ccccc2[nH]1)N/N=C/c1ccccc1	none
Clc1cccc(Cl)c1CNc1ccc(N2CCCC2)cc1	TRHR PAM 31
Cc1ccc(C(=O)NC(=S)Nc2ccc(S(=O)(=O)N3CCN(C)CC3)cc2)cc1	D1 antag -56
CC12CCC(C(=O)N(c3ccc(Cl)cc3)C1=O)C2(C)C (stereo not given)	none
COC(=O)c1c(NC(=O)c2ccccc2)sc2c1CC(C)(C)NC2(C)C	D1 antag -31
Cc1onc(-c2ccccc2Cl)c1C(=O)Nc1nnc(-c2cccc([N+](=O)[O-])c2)s1	D1 ag 41.2
Cc1ccc(CC(NC(=O)c2ccccc2)C(=O)NC(CC(C)C)C(=O)O)cc1 (stereo not given)	none
CC1=C(C#N)C(NC(=O)c2cccc(Cl)c2)(C(F)(F)F)C(=O)N1 (stereo not given)	D1 antag -31!
Cc1onc(-c2ccccc2Cl)c1C(=O)Nc1ccc(Cl)cn1	TRHR PAM 31.1
O=C(Cn1c(=O)n(-c2ccccc2Cl)c(=O)c2sc3ccccc3c21)NC1CCCC1	none
COc1ccc(NCC(O)Cn2cnc3c2c(=O)n(C)c(=O)n3C)cc1 (stereo not given)	none
CSc1ncc(Cl)c(C(=O)Nc2c(C(=O)c3ccc(C)cc3)oc3ccccc23)n1	none
O=C(Nc1ccccc1)c1sc(N2CCOCC2)nc1-c1ccccc1	none
CCOC(=O)c1ccc(NC(=O)CN2CCN(C(=O)c3ccco3)CC2)cc1	none
Cc1onc(-c2ccccc2Cl)c1C(=O)NNC(=O)c1ccc(F)cc1	none
Cc1cccc(CC2C(=O)Nc3ccccc32)c1 (stereo not given)	none
O=S1(=O)CC/C(=N/Nc2ccc(C(F)(F)F)cn2)c2cc(F)ccc21	D1 antag -51.6
COc1ccc(OC)c(NC(=O)CCc2nc(-c3ccc(C)cc3)no2)c1	none
O=C(CCC(=O)Nc1ccccc1Cl)NNC(=S)Nc1ccccc1C(F)(F)F	none
Cc1ccc(SCCN2CCN(CCc3ccccc3)CCC2=O)cc1	D1 antag -38.4
COc1ccc(OC)c(N=c2oc3cc(O)ccc3cc2C(N)=O)c1	D1 antag -36
COc1ccc(/C=N/NC(=O)CSc2ccccn2)cc1OC	D1 antag -32
COc1ccccc1N1CCN(C(=O)c2cnn(-c3ccc(C)c(C)c3)c2C2CCN(C(=O)OC(C)(C)C)CC2)CC1	none
CCOc1ccc(S(=O)(=O)N2CCCCC2)c(C)c1C	none
CCN(CC)C(=O)CSc1nc(-c2ccco2)cc(C(F)(F)F)c1C#N	none
CCc1ccc(Nc2cc(=O)n(C3CCCCC3)c(=O)[nH]2)cc1	D1 antag -35.3, D1 ag 34.3
COc1ccc(/C=C2/SC(=S)N(NS(=O)(=O)c3ccc(C)cc3)C2=O)cc1	D1 antag -47.4 (no result: D1 potentiator)
COc1cccc(-c2nc3ccccc3s2)c1O	none
O=C1/C(=C\c2ccco2)SC(=S)N1c1ccc(O)cc1	D1 antag -31
COc1cccc(N(C(=O)Cn2nnc3ccccc32)C(C(=O)NCc2ccco2)c2cccnc2)c1 (stereo not given)	none
Cc1sc2nc(-c3cccnc3)[nH]c(=O)c2c1-c1ccccc1	D1 antag -49
CSC1=NSC2=NC(=O)/C(=C/c3coc4ccccc4c3=O)C(=N)N12	D1 ag 275.1, TRHR ag 77.9
CC(C)c1cnc2c(c1SCC(=O)c1ccccc1)c(=O)n(C)c(=O)n2C	none
CCc1ccccc1NC(=O)c1nn(-c2ccc(C)cc2)c(=O)c2c1c1ccccc1n2C	D1 antag -33.3
CCN(Cc1nc(-c2cccc(C)c2)no1)C(=O)c1ccc2c(c1)OCO2	D1 ag 35 (no result: D1 potentiator)
CCOC(=O)c1sc(=S)n(-c2ccccc2)c1N	none
Cc1ccc(C(=O)/C=C/c2ccc(-c3ccc(C)cc3)o2)cc1	none

Source: PubChem
